# Screens: PubChem, National Center for Advancing Translational Sciences (NCATS)
# FLuc counter – counter-screen for miR-21 project: firefly luciferase inhibitors or activators | purified FLuc, Km substrates, luminescence inhibition | AID 588342 | actives 6.9% (n = 360,000) | Potency, µM (series often up to 57.5 µM), for the others: at the highest dose activity change, negative = inhibition, hits mostly inhibitors;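 note: plate controls were vehicle for no effect and reference inhibitor for full effect; nearly all actives have a fitted effect of over 55% in size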
# Target sequence (P08659 whole entry, looked up): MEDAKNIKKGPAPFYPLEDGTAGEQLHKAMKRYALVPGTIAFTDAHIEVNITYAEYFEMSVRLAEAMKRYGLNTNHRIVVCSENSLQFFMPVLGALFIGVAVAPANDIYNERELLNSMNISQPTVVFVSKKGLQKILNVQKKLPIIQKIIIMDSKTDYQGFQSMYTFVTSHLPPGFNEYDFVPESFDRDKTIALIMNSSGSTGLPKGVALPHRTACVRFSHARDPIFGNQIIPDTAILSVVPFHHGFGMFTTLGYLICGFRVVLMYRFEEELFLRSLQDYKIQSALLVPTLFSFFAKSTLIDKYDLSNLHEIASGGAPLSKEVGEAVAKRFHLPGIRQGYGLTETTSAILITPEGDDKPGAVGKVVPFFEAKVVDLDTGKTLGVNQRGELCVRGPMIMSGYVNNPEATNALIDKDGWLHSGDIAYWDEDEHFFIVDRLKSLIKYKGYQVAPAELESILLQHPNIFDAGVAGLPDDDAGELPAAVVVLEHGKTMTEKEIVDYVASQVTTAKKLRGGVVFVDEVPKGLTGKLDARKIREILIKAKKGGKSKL
#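 Biochemical qHTS of compounds, final roughly 60 µM downward over six points, against 10 nM purified firefly luciferase using Km concentrations of substrates (10 uM D-luciferin, 10 uM ATP) in Tris acetate pH 7.5 buffer; luminescence output.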
# ELG1 DNA repair – inhibitors of ELG1-dependent DNA repair in HEK293T cells; HEK293T ELG1-luciferase reporter, luminescence, 16 h; DNA damage induced by 5-fluorouridine; Potency, µM (top dose mostly 46.1 µM), without a hit: at the top dose activity change, negative = inhibition, actives largely listed as inhibitors; actives 2.3% (n = 330,000); note: % is set by controls: 0 for no effect and ±100 for the full control effect; nearly all actives have a fitted effect of over 55% in size
#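 Overnight (16 hr) co-exposure of 2,000 cells/well to 5-fluorouridine and compound at 37 °C preceded detection. Luciferase was quantified via ONE-Glo luminescence; loss of signal denotes inhibition.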
# SMN2 splice enh – increases expression of the SMN2 splice variant | HEK293 SMN2-luciferase splicing reporter, luminescence, 30-36 h | Potency, µM (series often up to 46.1 µM), for inactives: at the highest dose activity change, positive = activation, usual class: activators | actives 2.8% (n = 210,000) | AID 1458; note: % of control where 0% means no effect; nearly all actives have a fitted effect of over 55% in size
#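 HEK293 cells carry an SMN2 minigene-luciferase reporter in which exon 7 inclusion puts luciferase in frame. Cells were seeded at 2000 cells/well, attached for 10-12 hours, then exposed to compounds for 30-36 hours at 37C before ONE-Glo luminescence.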
# NPC1 prom act – activators of NPC1 promoter. Huh7 NPC1 promoter luciferase reporter, 24 h. Potency, µM (top dose mostly 9.22 µM), for the others: at the highest dose activation, most hits filed as activators. actives 2.4% (n = 320,000). AID 485313; note: % of control where 0% means no effect; nearly all actives have a fitted effect of over 60% in size
#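 Readout is luciferase luminescence, reflecting NPC1 promoter activation in stably transfected Huh7 cells after 24 h compound exposure at 37 °C in reduced-serum medium with 10% FBS.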
# ELG1 genotox – genotoxicity induction in ELG1-luciferase HEK293T cells; HEK293T ELG1-luciferase reporter, luminescence, 16 h; AID 504466; Potency, µM (series often up to 46 µM), for inactives: at the top dose activity change, positive = activation, usual class: activators; actives 1.3% (n = 330,000); note: % of control where 0% means no effect; nearly all actives have a fitted effect of over 60% in size
#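 Screening used a luciferase reporter fused to human ELG1 in HEK293T cells. Luminescence was read on a CCD plate imager after 16 hr exposure and 30 min ONE-Glo incubation.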
# Rab9 prom act – activators of Rab9 promoter; Potency, µM (top dose mostly 9.22 µM), inactives show at the top dose activation, negative = inhibition, actives largely listed as activators; AID 485297; actives 2.8% (n = 320,000); Huh7 Rab9 promoter-luciferase reporter, luminescence, 24 h; note: % of control where 0% means no effect; nearly all actives have a fitted effect of over 60% in size
#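 Promoter activation is measured as luciferase luminescence in Huh7 cells stably transfected with a Rab9 promoter–luciferase construct, following 24 h compound exposure at 37 °C and 10 min reagent incubation at ambient temperature.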
# An asterisk follows results filed as active; ? = inconclusive; · = not tested or not shown; [ ] = remark or other dose. Compounds with a hit are over-represented: about 9.2% of the library has one in this group of screens. Calls come from the whole dose curve; as a rule, active = well fitted curve in the direction sought with a large enough effect; inconclusive = small, poorly fitted or top-dose-only effect, or another doubt; inactive = no such curve, though single readings can be large; an effect the other way counts as inactive or inconclusive. Potency is the fitted concentration of half-maximal effect.
SMILES,FLuc counter,ELG1 DNA repair,SMN2 splice enh,NPC1 prom act,ELG1 genotox,Rab9 prom act
Cn1c(=O)cc(OCCCC(=O)NC2CCCC2)c2ccccc21,1%,?,16µM*,-3%,?,-2%
Cc1nc2ccc(Cl)cc2nc(C)/c1=N\O,?,?,-8%,0%,18µM*,5%
COc1cc(N=Nc2cccc(S(N)(=O)=O)c2)c2ccccc2c1N,19µM*,?,?,10%,?,-3%
COc1cc(/C=N/NC(=O)c2nc(-c3ccccc3)n(-c3ccccc3)n2)ccc1O,?,?,-9%,3%,1%,1%
CC1=NN(c2ccccc2)C(=O)C1N=Nc1ccc(C)cc1 (stereo not drawn),-17%,7%,21%,1%,1%,-2%
COc1ccc(-c2nc3cnc(Oc4ccccc4)nc3n(C3CC3)c2=O)cc1,·,·,-1%,·,·,·
CCn1cnnc1SCC(=O)NCC1COc2ccccc2O1 (stereo not drawn),·,?,·,0%,-1%,-8%
C=CCn1c(=NC(=O)c2cc(-c3cccs3)nc3ccccc23)sc2cc(S(N)(=O)=O)ccc21,5%,18µM*,?,-11%,-12%,-5%
CCOC(=O)C1=C(CC)Nc2ccccc2N=C1NC(=O)Nc1ccc(Cl)c(Cl)c1,?,18µM*,-12%,-2%,-2%,0%
COc1ccc(S(=O)(=O)N2CCC(Nc3ccccc3Cl)CC2)cc1,-1%,-11%,·,-3%,-8%,-1%
Fc1c(F)c(F)c(CSc2nc3ccccc3[nH]2)c(F)c1F,?,?,-2%,2%,?,5%
O=S(=O)(Nc1ccc(-c2cn3ccccc3n2)cc1)c1ccccc1,13µM*,?,·,25%,?,23%
C=CCOc1ccc(/C=C2\C(=N)N3N=C(S(=O)(=O)CC)SC3=NC2=O)cc1OC,9.5µM*,6%,-2%,-1%,11%,0%
CCCOc1ccc(C(=O)Nc2cc(-c3nc4cc(C)cc(C)c4o3)ccc2C)cc1,-5%,·,1%,·,·,·
CCC(=O)N1c2ccc(S(=O)(=O)NCc3cccc(OC)c3)cc2CC1C (stereo not drawn),-2%,·,-32%,·,·,·
Cc1cc(NC(=O)c2ccc3c(c2)C(=O)N(c2cccc(C)c2C)C3=O)no1,4%,1%,·,-1%,-4%,6%
Nc1nnc(SCC(=O)c2ccccc2)s1,-15%,?,19%,10%,11%,18%
COc1ccc(-c2c(NC(=O)c3ccco3)n(C)c3ccccc3c2=O)cc1,10%,5%,·,2%,3%,-2%
Cc1nc2nc[nH]n2c(=O)c1CCOC(=O)c1c(F)cccc1F,?,-3%,7%,-2%,2%,3%
O=C(c1ccc(-c2cccc(Cl)c2Cl)o1)N1CCOCC1,?,?,11µM*,?,?,1.3µM*
COc1ccc(N(CC(=O)Nc2ccc(OC)c(OC)c2)S(=O)(=O)c2ccccc2)cc1Cl,-1%,?,·,-2%,-5%,10%
O=C(O)c1cccc(-c2noc(-c3cccc(Cl)c3)n2)c1,0.019µM*,?,·,0.089µM*,?,?
CCOC(=O)C1CCN(C(=O)Cn2nc(C)n3cccc3c2=O)CC1,-2%,?,·,-8%,0%,0%
COC(=O)c1ccccc1NC(=S)NC(=O)c1ccc2c(c1)OCO2,-19%,20%,·,-2%,10%,-3%
Cn1c(=O)n(C)c2cc(S(=O)(=O)N3CCN(c4ccccc4)CC3)ccc21,0%,8%,·,-4%,5%,-6%
SMILES,FLuc counter,ELG1 DNA repair,SMN2 splice enh,NPC1 prom act,ELG1 genotox,Rab9 prom act
Cc1cccc(N(C)C(=O)Cn2c(=O)oc3cc(S(=O)(=O)N4CCCCC4)ccc32)c1,-9%,·,-3%,·,·,·
Cc1ccc(/C=C/C2=NN(C)C(=O)CC2)cc1,6.7µM*,?,11µM*,3.5µM*,?,0.89µM*
CCC(=O)c1ccc(OCC(=O)Nc2nn3cnnc3s2)cc1,27µM*,10%,-3%,3%,7%,1%
CCn1cc(C(=O)O)c(=O)c2cnc(N3CCN(C(=S)Nc4ccccc4Cl)CC3)nc21,3%,12µM*,·,-28%,-9%,-25%
Cn1ncc(C#N)c1NC(=O)c1cc(-c2ccccc2Cl)on1,27µM*,?,6%,15%,3%,8%
CCOC(=O)C1CCN(c2ccccc2CN2CCN(c3ccccc3OCC)CC2)CC1,-2%,16µM*,·,-1%,-22%,-2%
Cc1ccc(/C=C/c2nc3ccccc3[nH]2)cc1,0.076µM*,·,·,·,·,·
Cc1cc(C)cc(OCc2ccc(C(=O)O)o2)c1,-19%,?,?,3%,?,1%
Cc1ccccc1CCN(C(=O)CN1C(=O)c2ccccc2S1(=O)=O)C(C(=O)NCC1CCCO1)c1ccncc1 (stereo not drawn),4%,-1%,-8%,1%,1%,2%
O=C(Nc1nc2ccccc2n1CCOc1ccccc1Cl)c1ccccc1,4.8µM*,·,18%,·,·,·
COc1ccc(OC)c(CCNC(=O)c2nc(-c3ccc(Cl)cc3)n3c2CCCCC3)c1,-6%,·,·,·,·,·
Cc1nn(-c2ccccc2)c(N)c1-c1ccccc1,13µM*,?,13µM*,?,15%,3.2µM*
CCOC(=O)c1cc(-c2ccccc2)sc1NC(=O)C(C)N1C(=O)NC(C)(c2ccc(Cl)cc2)C1=O (stereo not drawn),4%,26µM*,10%,-1%,-6%,3%
Cc1[nH]nc(Nc2ccc(C(C)C)cc2)c1[N+](=O)[O-],9.5µM*,?,·,3.5µM*,?,3.5µM*
Cc1nc(C)c(N)c(=O)[nH]1,6%,3%,1%,-4%,-13%,6%
COc1cccc(NC(=S)N(CCc2c(C)[nH]c3ccc(C)cc23)Cc2cccs2)c1,1%,?,-19%,0%,-5%,-3%
Cn1c(N2CCOCC2)c(/C=N/OC(=O)c2ccc(F)cc2)c2ccccc21,9.5µM*,?,-70%,-18%,-5%,-33%
COc1cc2c(cc1OC)C1(Nc3c-2c(Cc2ccccc2)nn3-c2ccccc2)C(=O)Nc2ccccc21 (stereo not drawn),1%,13µM*,4%,1%,-8%,1%
Cc1ccc(C(=O)Nc2cnc3ccccc3c2)cc1,0.076µM*,?,·,?,?,?
C=CCSc1nnc(NC(=O)C2=COCCO2)s1,17µM*,?,·,4µM*,?,2.2µM*
CSc1ccc(/C=N/NC(=O)c2ccccc2Cl)cc1,15µM*,?,30%,11%,?,?
